Source: PubChem BioAssay AID504336 (NMMLSC, 2011)
Where “and” joins values, the source holds several entries; their conditions need not be identical. Equal values may be shown once.

Assay: TOR branch reporter RPL19A-GFP response – cell-based, S. cerevisiae, third cherry pick, flow cytometry, confirmation (AID 504336);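 note: median GFP fluorescence of all gated yeast cells by flow cytometry; ratio of well median fluorescence to plate mean of DMSO wells with DMSO = 100%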
Details: S. cerevisiae RPL19A-GFP strain, 3 h, at 10 µM, stronger effect = lower value;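 active = compounds whose GFP signal falls below 65% of the DMSO control level; inconclusive = fewer than 70 yeast cells counted in the well; inactive = the rest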

GFP response relative to DMSO, inactive:
C/C(=C\C(=O)c1ccc(C)cc1)Nc1cccc(O)c1 99.3%
Nc1c(O)ccc2c1C(=O)c1ccccc1C2=O 102%
COc1cccc2c(O)cc(=O)n(C)c12 99.6%
Nc1nc(NCCOCCO)nc(Nc2cccc(F)c2)c1[N+](=O)[O-] 102%
Nc1[nH]c(=O)nc(Nc2ccccc2)c1N=O 101%
CC1=CN2C(=N)/C(=C/c3ccc(C)o3)C(=O)N=C2S1 101%
Cc1ccc2c(C)ccc(O)c2n1 103%
CS(=O)(=O)Oc1ccc(Br)c2cccnc12 99.3%
COc1cc(OC)cc(C(=O)Nc2ccc(-c3nc4ccccc4o3)cc2)c1 103%
C[n+]1cccc2cccc([O-])c21 98.3%
NC(=O)c1ccnc2c(O)cccc12 98.8%
COC1=C/C(=C/c2c(N)n3cc(C)sc3nc2=O)C=CC1=O 103%
CCCOCc1ccc(O)c2ncccc12 101%
Oc1ccc(F)c2cccnc12 101%
C/C(=C\C(=O)c1ccccc1)Nc1ccc(O)cc1 100%
CC1=NNC(=O)/C1=C\c1cn(-c2ccccc2)nc1-c1ccc(F)cc1 89.7%
Cn1c(=O)c2c(n3cnnc13)-c1ccccc1CC21CCCC1 102%
O=C(N/N=C/c1ccccc1F)c1cccc2ccccc12 100%
O=C(Nc1ccc(-c2nc3ccccc3o2)cc1)c1cccnc1 101%
OCc1ccnc2c(O)cccc12 99.1%
CCOC(=O)CS(=O)(=O)c1nc(-c2ccccc2)cc(C(F)(F)F)n1 93.1%
Nc1ncnc(Nc2cc(Cl)cc(Cl)c2)c1[N+](=O)[O-] 102%
FC(F)Oc1cccc2cccnc12 95.4%
Nc1ccc(O)c2c1C(=O)c1ccccc1C2=O 98.5%
Cc1ccc(C(=O)Nc2nc(-c3ccccn3)cs2)o1 99.3%
COc1cccc(N/C=C/C(=O)c2ccc(C)cc2)c1 103%
Cc1cn2c(N)c(C=C3C=C(Cl)C(=O)C(Cl)=C3)c(=O)nc2s1 104%
CC(=O)C(CC(=O)N1CCCC1)C(=O)Nc1ccc(Cl)cc1 (centres undefined) 102%
COc1ccc(N/C(C)=C/C(=O)c2ccccc2)cc1 102%
C=CCNc1nc(N)c([N+](=O)[O-])c(Nc2cccc(Cl)c2)n1 104%
C=CCNc1nc(N)c([N+](=O)[O-])c(Nc2ccccc2OC)n1 102%
COc1ccc(NC(=O)ON=C2c3ccccc3-c3ccccc32)cc1 107%
Cc1ccc(C(=O)/C=C/Nc2cccc(O)c2)cc1 101%
Oc1ccc(Cl)c2cccnc12 98%
CC1=CN2C(=N)/C(=C/c3ccc([N+](=O)[O-])o3)C(=O)N=C2S1 240%
C/C(=N\NC(=O)c1cccc2ccccc12)c1cccnc1 98.3%
Cc1ccc(C)c(Nc2ncnc(N)c2[N+](=O)[O-])c1 99.3%
CCN(CC)c1ncnc2ccc(Br)cc12 98%
COc1ccc(-c2cc(C(F)(F)F)nc(S(C)(=O)=O)n2)cc1OC 99.6% and 103%
